Many of the other results were omitted from the sample, so hits are more common in it than they were.
TDP1 cell noCPT – qHTS for Inhibitors of human tyrosyl-DNA phosphodiesterase 1 (TDP1): qHTS in cells in absence of CPT. DT40 Tdp1-/- hTDP1 cells, no CPT, ATP luminescence, 48 h. Potency, µM (top dose mostly 46.2 µM), for inactives: top-dose activity change, negative = growth inhibition, hits mostly inhibitors. actives 15% (n = 420,000). AID 686978, 2013; also: potency is read from the fitted curve at half-maximal effect; nearly all actives have a fitted effect of over 55% in size
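DT40 Tdp1-/-;hTDP1 cells, no CPT (DMSO vehicle only), 400 cells/well; compounds pin-transferred; ≥48 hr, 37 °C; CellTiter-Glo 30 min RT dark, luminescence read.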
DT40 TDP1 CPT – growth inhibition of DT40 Tdp1-/-;hTDP1 cells with camptothecin (screen for TDP1 inhibitors); chicken DT40 Tdp1-/-;hTDP1 cells + 20 nM CPT, ATP luminescence, 48 h; Potency, µM (doses to about 46.2 µM), without a hit: top-dose activity change, negative = growth inhibition, usual class: inhibitors; actives 12% (n = 420,000); also: potency is read from the fitted curve at half-maximal effect; nearly all actives have a fitted effect of over 55% in size
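Cell growth measured by CellTiter-Glo luminescence after a minimum 48 h, 37 C compound exposure with 20 nM CPT in Tdp1-knockout DT40 cells stably expressing hTDP1, seeded 400/well; qHTS titration format.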
HT1080 IDH1KD tx – kills HT-1080 cells with IDH1 knockdown; HT-1080 IDH1 knockdown viability, ATP luminescence, 48 h; Potency, µM (series often up to 46.1 µM), without a hit: at the highest dose activity, negative = toxicity, usual class: cytotoxic; actives 2% (n = 360,000); AID 686971;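 also: potency is read from the fitted curve at half-maximal effect; 0% = DMSO wells and -100% = cell-free medium wells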
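HT-1080-IDH1KD cells (IDH1 knocked down), 750/well in RPMI with 5% FBS, treated with compound 48 h at 37 degrees C. Viability by CellTiter-Glo luminescence, normalised to DMSO and no-cell wells; concentration-response curves classed.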
IL-1B inflam inh – blocks inflammasome-driven IL-1 beta release. THP-1 LPS/ATP IL-1B secretion, AlphaLISA, 16 h; hits give low values. activity change, % at 57.5 µM. actives 4.7% (n = 360,000). AID 743279; in the data active = activity change below about -50%; inconclusive = mostly about -30% to -49%
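Secreted IL-1B measured by AlphaLISA bead assay after 16 h compound exposure of THP-1 cells; compounds (final up to 57.5 uM) added 1 h before LPS (250 ng/mL) and ATP (1.25 mM) stimulation; lower signal means less secretion.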
ALOX12 inh – inhibitors of human 12S-lipoxygenase ALOX12. P18054. purified 12hLO, xylenol orange hydroperoxide absorbance. Potency, µM (series often up to 108 µM), inactives show at the top dose activity change, negative = inhibition, usual class: inhibitors. actives 1.1% (n = 580,000). AID 1671190; also: potency is read from the fitted curve at half-maximal effect
Target sequence (P18054 whole entry, looked up): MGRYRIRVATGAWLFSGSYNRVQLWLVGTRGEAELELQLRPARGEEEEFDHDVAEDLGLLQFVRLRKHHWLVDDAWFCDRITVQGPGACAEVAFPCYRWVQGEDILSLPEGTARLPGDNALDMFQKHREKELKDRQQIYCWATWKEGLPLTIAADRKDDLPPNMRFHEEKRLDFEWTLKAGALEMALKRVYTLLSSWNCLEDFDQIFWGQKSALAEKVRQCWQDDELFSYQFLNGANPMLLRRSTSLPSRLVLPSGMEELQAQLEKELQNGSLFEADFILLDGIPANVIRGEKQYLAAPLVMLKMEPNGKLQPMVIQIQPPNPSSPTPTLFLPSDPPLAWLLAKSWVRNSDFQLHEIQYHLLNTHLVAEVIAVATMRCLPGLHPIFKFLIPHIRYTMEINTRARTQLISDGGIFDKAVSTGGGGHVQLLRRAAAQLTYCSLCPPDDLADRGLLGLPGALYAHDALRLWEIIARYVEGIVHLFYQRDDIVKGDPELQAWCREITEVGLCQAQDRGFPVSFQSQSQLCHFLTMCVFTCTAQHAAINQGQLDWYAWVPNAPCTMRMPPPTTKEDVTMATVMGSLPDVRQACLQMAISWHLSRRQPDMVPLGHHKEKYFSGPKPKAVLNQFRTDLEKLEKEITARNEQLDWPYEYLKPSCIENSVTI
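Purified human 12hLO (150 nM final) in 25 mM Hepes, 0.01% Triton X-100, pH 7.0 was preincubated 15 min at room temperature with compound. Then 40 uM arachidonic acid was added, 30 min. Hydroperoxide was read by Fe-XO absorbance ratio 573/405 nm.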
HT1080NT lethal – kills 2HG-producing HT-1080-NT fibrosarcoma cells; HT-1080-NT fibrosarcoma viability, CellTiter-Glo ATP luminescence, 48 h; Potency, µM (highest dose often 46.1 µM), for the others: top-dose activity, negative = less viability, most hits filed as cytotoxic; actives 1.6% (n = 360,000);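 also: NT is the 2HG producing partner of a matched IDH1 knockdown line; potency is read from the fitted curve at half-maximal effect; 0% = DMSO-treated cells and -100% = media-only wells without cells; nearly all actives have a fitted effect of over 55% in size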
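750 cells/well, RPMI + 5% FBS; 2 h settle, compound pin-transfer, 48 h at 37 degrees C. CellTiter-Glo 10 min RT, luminescence. Normalized to DMSO and media-only wells.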
Active calls of the source: *; u = inconclusive; x = no result given; [ ] = dose if it differs, or a comment. Unless noted, calls follow the shape of the dose curve; as a rule, active = well fitted curve in the direction sought with a large enough effect; inconclusive = small, poorly fitted or top-dose-only effect, or another doubt; inactive = no such curve, though single readings can be large; an effect the other way counts as inactive or inconclusive. Unless noted, % is scaled to controls: 0 for no effect and ±100 for the full control effect.

SMILES | TDP1 cell noCPT | DT40 TDP1 CPT | HT1080 IDH1KD tx | IL-1B inflam inh | ALOX12 inh | HT1080NT lethal
N#CC1=C2SC=C(c3ccc(Br)cc3)N2CCCC1=O | 23.1µM* | u | -3.3% | -11.9 | u | -27.8%
CN(C)CCN(C)c1cc2c(c3c1ccn3C)C1CCC2O1 (stereo not drawn) | u | u | 4.1% | -3.5 | u | 6.7%
CC(C(=O)c1ccc(Br)cc1)[n+]1cccc2ccccc21 (stereo not drawn) | 9.2µM* | 10.3µM* | -0.7% | 39.0 | u | -0.4%
CCc1cccc2c1NC1(CCCC1)CC2C (stereo not drawn) | 20.6µM* | u | -0.6% | 33.5 | -21.7% | 17.0%
COc1ccc(Cc2nc3c4c(ncn3n2)Oc2c(ccc3ccccc23)C4c2ccc(OC)c(OC)c2)cc1 (stereo not drawn) | u | -17.9% | 21.8% | 2.0 | -18.9% | 23.0%
Cc1cccc(C(=O)N2CCc3cc(CNS(=O)(=O)c4ccc(F)c(Cl)c4)ccc32)c1 | 1.16µM* | 1.64µM* | x | x | 0.0% | x
O=C(COc1ccccc1C(=O)NCC1CCCO1)Nc1ccc(Br)cc1 (stereo not drawn) | -20.5% | u | -19.3% | -8.6 | 0.8% | -14.7%
CCC[C@@H](CN1CCC[C@H]1CN1C(N)=NC[C@H]1CC(C)C)N1C[C@@H]([C@H](C)CC)N(CCCC2CCCC2)C1=N | 16.4µM* | 20.6µM* | -8.7% | -57.6* | u | -2.4%
CC(C)Cn1cnc2c(SCc3ccccc3Cl)nc(N)nc21 | u | u | u | u | -8.2% | -20.7%
Cc1ccc(NC(=O)c2ccccc2N2C(=O)C3C4C=CC(C5CC45)C3C2=O)cc1C (stereo not drawn) | u | 20.6µM* | -8.9% | -13.0 | u | -4.2%
Cc1ccccc1Nc1nn2c(=O)c3ccc(C(=O)NCc4cccs4)cc3nc2s1 | 13µM* | 16.4µM* | x | x | 1.0% | x
COc1ccc(C2CC=C(C(C)=O)CN2S(=O)(=O)c2ccccc2)cc1 (stereo not drawn) | 20.6µM* | u | -5.5% | -12.7 | -24.8% | 2.8%
Nc1[nH]c(C(=O)c2ccccc2)c(-c2ccc([N+](=O)[O-])cc2)c1C(=O)NCCc1c[nH]c2ccccc12 | 14.6µM* | 23.1µM* | u | -22.6 | -3.9% | u
COC(=O)c1ccc(C(=O)OC)c(NC(=O)c2c(-c3ccccc3)noc2C)c1 | 6.51µM* | 6.51µM* | x | x | 3.8% | x
O=C1NCC(c2ccccc2)C1C(=O)N/N=C\c1ccc(-c2ccc(Cl)c(Cl)c2)o1 (stereo not drawn) | u | u | u | -61.2* | -18.2% | u
COc1ccc(C)cc1NC(=O)Nc1cccc(OCc2cc(=O)n3ccc(C)cc3n2)c1 | 9.2µM* | 9.2µM* | x | x | -23.5% | x
COc1ccc(S(=O)(=O)N2CCCC(C(=O)N3CCN(Cc4ccccc4)CC3)C2)cc1Cl (stereo not drawn) | 14.6µM* | 20.6µM* | -18.9% | u | 0.1% | -16.2%
CN(C)CCCCCCNc1nccc(N2CCN(C)CC2)n1 | 20µM* | 10µM* | x | x | x | x
COc1cc(NC(=S)NC(=O)c2cc(C)cc(C)c2)ccc1NC(=O)c1cccs1 | u | u | 2.5% | -18.5 | u | 21.7%
Cc1noc(C)c1C(=O)N1CCC2(CC1)CN(c1cccc(-c3ccccc3)c1)C2 | 20.6µM* | u | x | x | u | x
CSc1ncccc1C(=O)NCC1Cc2cc(-c3cnccn3)ccc2O1 (stereo not drawn) | -28.1% | -15.7%[9.04 µM] | x | x | 5.9% | x
CNC(=O)c1ccccc1Sc1ccc2c(/C=C/c3ccccn3)n[nH]c2c1 | 2.66µM* | 4.22µM* | x | x | x | x
FC(F)(F)c1cccc(N2CCN(Cc3nnc(-c4ccc5c(c4)OCO5)o3)CC2)c1 | 16.4µM* | u | x | x | -17.1% | x
O=C(O)CC[C@@H]1CN(c2nnnn2-c2ccccc2)CC[C@@H]1N1CCOCC1 | x | x | x | x | 10.4% | x
Cc1ccc(NC(=O)CN2C(=O)NC(c3ccc(Cl)cc3)C3=C2COC3=O)cc1 (stereo not drawn) | x | x | x | x | 11.2µM* | x
SMILES | TDP1 cell noCPT | DT40 TDP1 CPT | HT1080 IDH1KD tx | IL-1B inflam inh | ALOX12 inh | HT1080NT lethal
Clc1ccc(Nc2nc(NC3CCCC3)nc3c2cnn3-c2ccccc2)cc1 | x | x | x | x | -13.7% | x
Cc1[nH]n(-c2ccc([N+](=O)[O-])cc2)c(=O)c1C=NCCN1CCN(C(=O)c2ccccc2)CC1 | 10.3µM* | 10.3µM* | u | -5.9 | 119.1% | u
COc1ccc(CCC(=O)NCCc2csc(-c3cccc(C)c3)n2)cc1 | u | u | x | x | -9.1% | x
COc1ccc2sc(-c3ccc(SC)cc3)c(C#CCO)c2c1 | u | 18.4µM* | u | 6.6 | u | u
OCCC#Cc1ccc(CN2CCN(CCc3ccccc3)C(CCO)C2)cc1 (stereo not drawn) | -1.9% | 3.7% | -3.6% | 6.9 | 1.9% | 8.4%
CNC(=O)[C@@H]1C[C@@H](N)CN1S(=O)(=O)c1ccc2c(c1)OCCCO2 | x | x | x | x | 20.1% | x
O=C(c1cccc(F)c1)N1C[C@@H](CO)[C@H](c2nc(C3CC3)no2)C1 | x | x | x | x | 14.5% | x
Nc1cccc(OCCc2ccccc2)c1 | x | x | x | x | 4.2% | x
CCCCOC(=O)n1c(=S)oc2cc(Cl)ccc21 | 23.1µM* | 8.2µM* | -3.1% | u | -2.1%[57.4 µM] | -1.3%
Cc1cccc2sc(N(CCCN(C)C)C(=O)COc3ccc(Cl)cc3)nc12 | u | u | u | -60.3* | u | u
COC(=O)C1=C(C(=O)OC)C(c2cc(Br)ccc2O)c2sc(=O)[nH]c2S1 (stereo not drawn) | -13.4% | 8.9% | -9.7% | -7.7 | 44.7µM* | 7.6%
COc1ccccc1-c1nc(N2CCOCC2)cc2c1CN(Cc1cnn(C)c1)C2=O | x | x | x | x | 10.7%[176 µM] | x
O=C(O)c1ccc(OCCCCCCOC2CCCCO2)cc1 (stereo not drawn) | 18.4µM* | u | 12.6% | 26.6 | 0.0% | 16.1%
COc1cc(Nc2nc(SCC(=O)c3ccc(Br)cc3)nc3ccccc23)cc(OC)c1 | 2.91µM* | 5.17µM* | x | x | 0.0% | x
CN1CCN(c2ncc3nc(-c4ccc(Cl)cc4)c(=O)n(Cc4ccc(F)cc4)c3n2)CC1 | u | 10.1% | x | x | u | x
